Source: PubChem
This is a sample that favours compounds with a hit; in the whole collection about 4.6% have one here.
USP8 inh – human USP8 deubiquitinase inhibition; 47,000 compounds, 4.2% hits; inhibition, % at 20 µM; purified USP8, Ub-rhodamine cleavage fluorescence, 30 min; P40818
USP7 inh – human USP7 deubiquitinase inhibition; Q93009; purified USP7, Ub-rhodamine cleavage fluorescence; inhibition, % at 20 µM; 47,000 compounds, 0.3% hits
UCHL1 inh – inhibitors of human UCHL1 deubiquitinase; P09936; purified UCHL1, Ub-rhodamine cleavage fluorescence; inhibition, % at 20 µM; 47,000 compounds, 0.2% hits; AID 1645859
USP10 inh – human USP10 deubiquitinase inhibition; Q14694; purified USP10, Ub-rhodamine fluorescence, 60 min; inhibition, % at 20 µM; 47,000 compounds, 1.1% hits; AID 1645856
The depositor's hits bear a star. Cut-off read from the data, not from the text of the source: active = inhibition above about 30%; inactive = the rest.

How did Cc1cc(OCC(=O)Nc2ccccc2)nc(N2CCCCCC2)n1 do in these assays?
USP8 inh: 20.7; USP7 inh: -43.9; UCHL1 inh: 3.4; USP10 inh: 3.8

What do the screens show for `O=C(CCc1nnc2ccc(N3CCCCC3)nn12)NCCN1CCOCC1`?
USP8 inh: 40.9*; USP7 inh: 2.8; UCHL1 inh: 2.3; USP10 inh: -0.3

What do the screens show for `CCOc1ccc(-c2cnc(NCc3cccc(C)c3)n2C)cc1`?
USP8 inh: 53.2*; USP7 inh: -9.7; UCHL1 inh: -5.2; USP10 inh: -4.2

What do the screens show for `Cc1nc2cc(-c3noc(-c4nn(C)c5ccccc45)n3)ccc2o1`?
USP8 inh: -2.1; USP7 inh: 11.2; UCHL1 inh: 2.6; USP10 inh: -6.7

How did CCOc1ccc(CC(=O)NCc2ccc3[nH]c(C)cc3c2)cc1 do in these assays?
USP8 inh: 21.3; USP7 inh: 0.7; UCHL1 inh: 1.5; USP10 inh: -3.0

What do the screens show for `CCOC(=O)C1CCN(C(=O)CCC(=O)Nc2ccc3nc(N4CCN(CC)CC4)cc(C)c3c2)CC1`?
USP8 inh: 6.6; USP7 inh: 2.8; UCHL1 inh: -1.3; USP10 inh: -4.6

How did Fc1ccc(NCc2nc3ccccc3n2Cc2ccccc2)cc1 do in these assays?
USP8 inh: 19.9; USP7 inh: -166.1; UCHL1 inh: 7.9; USP10 inh: 8.8

How did COc1ccc(-c2nc(SCC(=O)Nc3ccc(Cl)cc3F)n[nH]2)cc1 do in these assays?
USP8 inh: -32.2; USP7 inh: -6.1; UCHL1 inh: -1.4; USP10 inh: 6.1

What do the screens show for `O=C(Nc1nc2c(s1)CCC2)C1CCN(S(=O)(=O)c2ccc3c(c2)CCCC3)CC1`?
USP8 inh: 36.0*; USP7 inh: -19.7; UCHL1 inh: 3.9; USP10 inh: 11.1

How did CCc1csc(-c2cn(CC(=O)Nc3cc(C)ccc3C)cn2)n1 do in these assays?
USP8 inh: 38.7*; USP7 inh: 5.7; UCHL1 inh: 3.2; USP10 inh: 4.7

What do the screens show for `C=C1CCC2[C@](C)(CCC[C@]2(C)C(=O)OC)[C@H]1CCc1ccoc1CNC(CCSC)C(=O)O` (some centres not stated)?
USP8 inh: 43.1*; USP7 inh: 1.7; UCHL1 inh: -7.4; USP10 inh: -7.6

What do the screens show for `Cc1nn(-c2ccc(F)cc2)c(Cl)c1C(=O)NC1CCCc2ccccc21` (configuration not stated)?
USP8 inh: -7.2; USP7 inh: 9.8; UCHL1 inh: 1.6; USP10 inh: -0.7

How did COc1ccc(CNC(=O)CCc2c(C)c3c(C)nn(-c4ccccc4)c3n(C)c2=O)cc1 do in these assays?
USP8 inh: -46.5; USP7 inh: 0.1; UCHL1 inh: -0.1; USP10 inh: 0.0

What do the screens show for `COc1cccc(-c2ccnc3[nH]c(=O)[nH]c(=O)c23)c1`?
USP8 inh: 0.5; USP7 inh: -0.2; UCHL1 inh: 2.4; USP10 inh: -0.1

How did O=C(c1ccccc1)N1CCN(C(=O)c2cc(-c3cccnc3)n[nH]2)CC1 do in these assays?
USP8 inh: 5.9; USP7 inh: -0.7; UCHL1 inh: -2.2; USP10 inh: 0.1

How did CCC(C(=O)N1CCc2cc(OC)c(OC)cc2C1COc1ccccc1OC)c1ccccc1 (configuration not stated) do in these assays?
USP8 inh: 58.9*; USP7 inh: 6.3; UCHL1 inh: 6.5; USP10 inh: 4.6

What do the screens show for `Cc1nc2ccccn2c1CC(=O)Nc1cccc(C2CCc3nncn3C2)c1` (configuration not stated)?
USP8 inh: 35.9*; USP7 inh: 0.1; UCHL1 inh: 1.3; USP10 inh: 0.1

Results for O=C(Cn1c(=O)n(Cc2ccc(F)cc2)c(=O)c2ncccc21)Nc1ccccc1 ?
USP8 inh: 14.1; USP7 inh: -13.2; UCHL1 inh: 3.9; USP10 inh: 0.2

How did CC(C)OC(=O)c1cc2c(ccn2C)n1CC(=O)N(Cc1ccccc1)c1ccc(F)cc1 do in these assays?
USP8 inh: 56.3*; USP7 inh: -6.1; UCHL1 inh: -8.8; USP10 inh: -8.1

What do the screens show for `c1ccc2c(c1)CCN(c1nc3cc4c(cc3s1)OCO4)C2`?
USP8 inh: 33.5*; USP7 inh: 2.7; UCHL1 inh: 0.7; USP10 inh: 5.4

What do the screens show for `COc1ccc(C(=O)Nc2ccccc2C(=O)NC(Cc2ccc(O)cc2)C(=O)NNC(=O)Cc2ccc(OC)c(OC)c2)cc1` (configuration not stated)?
USP8 inh: 8.4; USP7 inh: 4.8; UCHL1 inh: 2.8; USP10 inh: 66.6*

How did Cc1ccc(Cn2cc(S(=O)(=O)N3CCCCC3)ccc2=O)cc1 do in these assays?
USP8 inh: 14.0; USP7 inh: -9.3; UCHL1 inh: -0.1; USP10 inh: 2.7
